Bioassay records (PubChem BioAssay)
Tau ThT inhib: inhibitors of human tau fibril formation, thioflavin T binding; P10636; recombinant tau K18 P301L, heparin-induced fibrillization, ThT fluorescence; Potency, µM (highest dose often 57.4 µM), inactives show top-dose activity, negative = inhibition, hits mostly inhibitors; hit rate 2.1% among 270,000; AID 1460; also: potency is read from the fitted curve at half-maximal effect; nearly all actives have a fitted effect of over 55% in size
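K18 P301L tau (15 uM + 0.24 uM Alexa 594-tagged), heparin 20 uM, NaOAc pH 7, 6 h 37 C; ThT 30 uM, 1 h RT, ex 450/em 510 nm.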
Tau fluor cs: counter-screen for tau fibril formation inhibitors. Potency, µM (top dose mostly 57.7 µM), inactives show top-dose activity change, negative = decrease. hit rate 0.93% among 280,000. AID 1463. tau K18 P301L Alexa594 fluorescence, heparin fibrillization; also: potency is read from the fitted curve at half-maximal effect; nearly all actives have a fitted effect of over 55% in size
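Human tau K18 P301L (15 uM unlabeled, 0.24 uM Alexa 594-labeled) in 100 mM sodium acetate pH 7 with 20 uM heparin, 6 hr at 37 C. ThT 30 uM added, 1 hr ambient; Alexa 594 FP and total fluorescence read at 555/632 nm.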
FBPA coupling cs: coupling enzyme interference in Giardia aldolase counter-screen | coupling enzyme system counterscreen, AmpLite Red fluorescence | activity change, negative = inhibition, % at 58.2 µM, hits read low | hit rate 0.67% among 290,000; in the data active = activity change below about -30%
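Final compound at 57.5 uM, incubated 10 min at RT with coupling enzyme reagent (glyceraldehyde-3-phosphate), then 20 min with substrate and AmpLite Red detection. Fluorescence read at 525/598 nm; tests interference with the coupling assay, not aldolase inhibition.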
USP1 inh: USP1/UAF1 (human) deubiquitinase inhibition | Potency, µM (doses to about 57.1 µM), for inactives: top-dose activity change, negative = inhibition, usual class: inhibitors | recombinant USP1/UAF1, Ub-Rhodamine cleavage fluorescence | AID 743255 | O94782 | hit rate 0.23% among 390,000; also: potency is read from the fitted curve at half-maximal effect; nearly all actives have a fitted effect of over 60% in size
Target sequence (O94782 whole entry, looked up): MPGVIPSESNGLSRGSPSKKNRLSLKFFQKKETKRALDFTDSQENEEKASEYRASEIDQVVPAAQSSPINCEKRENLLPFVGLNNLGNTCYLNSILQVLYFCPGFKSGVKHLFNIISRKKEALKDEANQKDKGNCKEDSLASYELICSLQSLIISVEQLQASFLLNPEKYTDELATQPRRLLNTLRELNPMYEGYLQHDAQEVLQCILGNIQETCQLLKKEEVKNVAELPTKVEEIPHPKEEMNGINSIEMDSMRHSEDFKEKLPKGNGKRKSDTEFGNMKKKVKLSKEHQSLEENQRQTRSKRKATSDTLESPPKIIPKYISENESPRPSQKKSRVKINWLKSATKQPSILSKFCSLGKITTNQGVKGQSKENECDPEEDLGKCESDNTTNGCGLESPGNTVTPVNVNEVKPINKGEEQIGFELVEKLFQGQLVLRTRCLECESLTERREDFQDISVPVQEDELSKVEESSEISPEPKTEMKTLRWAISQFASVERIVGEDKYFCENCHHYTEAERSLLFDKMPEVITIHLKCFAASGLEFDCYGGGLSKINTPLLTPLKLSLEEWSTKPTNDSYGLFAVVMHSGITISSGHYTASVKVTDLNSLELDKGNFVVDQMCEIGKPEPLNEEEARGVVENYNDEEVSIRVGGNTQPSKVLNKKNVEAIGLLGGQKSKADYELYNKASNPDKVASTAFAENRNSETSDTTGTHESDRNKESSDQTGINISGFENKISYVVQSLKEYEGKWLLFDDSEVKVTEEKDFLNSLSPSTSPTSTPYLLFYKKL
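1 nM enzyme complex + cpd, 15 min RT; start with Ub-Rho 150nM final; kinetic fluorescence ex 480/em 540, 6 reads q60 s. Buffer 50mM HEPES pH 7.8, 0.5mM EDTA, 0.1 mg/ml BSA, 1mM TCEP, 0.01% Tween-20.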
Tau fibril FP: inhibitors of human tau fibril formation | K18 P301L tau heparin fibrillization, Alexa594 FP, 6 h | Potency, µM (top dose mostly 57.7 µM), for the others: at the top dose activity, negative = inhibition, most hits filed as inhibitors | hit rate 0.39% among 280,000 | AID 1468; also: potency is read from the fitted curve at half-maximal effect; nearly all actives have a fitted effect of over 55% in size
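Human K18 P301L fragment (15 uM unlabeled plus 0.24 uM Alexa 594-labeled) in 100 mM sodium acetate pH 7 with compound, aggregation induced by 20 uM heparin for 6 hr at 37 C. ThT (30 uM) added for 1 hr, then Alexa 594 FP read.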
* = called active by the depositor; ! = a repeat was not active; [ ] = remark or other dose. This is a sample that favours compounds with a hit; in the whole collection about 2.3% have one here. Unless noted, calls follow the shape of the dose curve; as a rule, active = well fitted curve in the direction sought with a large enough effect; inconclusive = small, poorly fitted or top-dose-only effect, or another doubt; inactive = no such curve, though single readings can be large; an effect the other way counts as inactive or inconclusive. % is scaled to controls: 0 for no effect and ±100 for the full control effect.

Screening CCN(c1ccccc1)S(=O)(=O)c1nnc(NC(=O)c2ccccc2)s1 returned Tau ThT inhib 15.8µM*, Tau fluor cs -17.3%, USP1 inh -13.5% and Tau fibril FP 5.8%.
COc1ccc(NS(=O)(=O)c2cc(NC(=O)/C=C/c3cccs3)ccc2N2CCOCC2)cc1 was read as Tau ThT inhib -9.1%, Tau fluor cs 15.8µM*[quencher], FBPA coupling cs 1.6, USP1 inh -23.6% and Tau fibril FP 3.7%.
COCCNc1cc(N2CCN(C3CCCCC3)CC2)c2noc3c2c1C(=O)c1ccccc1-3 was read as Tau ThT inhib 11.2µM*, Tau fluor cs -27.2%, USP1 inh inconclusive and Tau fibril FP -0.2%.
Cc1cc(-c2nn(-c3ccccc3F)cc2CN2CCCC(CO)C2)c(C)s1 (configuration not stated) was read as Tau ThT inhib 7.94µM*, Tau fluor cs -15.4%, FBPA coupling cs 0.8, USP1 inh -20.9% and Tau fibril FP 8.3%.
CC(C)(C)C1CCc2c(sc(NC(=O)c3cccc(Cl)c3)c2C(=O)NCc2ccco2)C1 (configuration not stated) was read as Tau ThT inhib -4.1%, Tau fluor cs -4.7%, USP1 inh -15.9% and Tau fibril FP -7.4%.
`O=C(NCc1ccccc1)c1ccc(CNS(=O)(=O)c2ccc(Br)cc2)cc1` gave Tau ThT inhib 2.3%, Tau fluor cs -8.5%, USP1 inh -7.2% and Tau fibril FP -11.8%.
`Cc1ccc(CNC(=O)Cn2c3ncccc3c(=O)n2-c2ccccc2)cc1` gave Tau ThT inhib 14.1%, Tau fluor cs -14.3%, USP1 inh -12.9% and Tau fibril FP -2.7%.
CCOC(=O)SC1=N/C(=C\c2ccc(N(C)C)cc2)C(=O)S1 was read as Tau ThT inhib 4.47µM*, Tau fluor cs -20.7%, FBPA coupling cs 1.3, USP1 inh inconclusive and Tau fibril FP 0.6%.
For CCCc1cnc2c(c1SCC(=O)Nc1ccccc1F)c(=O)n(C)c(=O)n2C the results were Tau ThT inhib -5.8%, Tau fluor cs 1.8%, USP1 inh -9.6% and Tau fibril FP 7.4%.
For Cc1cc(C)cc(NC(=O)CN(C)S(=O)(=O)c2ccc3[nH]c4c(c3c2)CCCC4)c1 the results were Tau ThT inhib -7.3%, Tau fluor cs 4.47µM*[quencher], USP1 inh -24.9% and Tau fibril FP -9.0%.
CCCn1c(CNc2ccccc2O)nc2ccccc21 was read as Tau ThT inhib 28.2µM*, Tau fluor cs inconclusive, FBPA coupling cs -18.1, USP1 inh -24.0% and Tau fibril FP inconclusive.
O=C1/C(=N\S(=O)(=O)c2cccs2)C([n+]2cccc(Cc3ccccc3)c2)=C([O-])c2ccccc21 was read as Tau ThT inhib inconclusive, Tau fluor cs -26.4%, FBPA coupling cs -38.2*, USP1 inh inconclusive and Tau fibril FP -2.4%.
O=C(NC(=S)Nc1ccc(N2CCOCC2)cc1)c1ccco1 was read as Tau ThT inhib inconclusive, Tau fluor cs -11.4%, FBPA coupling cs -2.0, USP1 inh -2.1% and Tau fibril FP -1.2%.
For CNc1nc2c(c(=O)n(C)c(=O)n2C)n1CC(O)COc1ccc(OC)cc1 (configuration not stated) the results were Tau ThT inhib -2.1%, Tau fluor cs 7.1%, USP1 inh -4.5% and Tau fibril FP 1.6%.
O=C1CC(c2ccccc2)Cc2[nH]c(=O)c(-c3nc(-c4ccc(F)cc4)cs3)cc21 (configuration not stated) was read as Tau ThT inhib inconclusive, Tau fluor cs inconclusive, USP1 inh 10.3% and Tau fibril FP -2.6%.
Screening CCN(CC)CCCN1C=C2C(=O)C(C)(OC(=O)CCC(=O)OC)C(=O)C(Br)=C2C=C1c1ccc(OC)cc1 (configuration not stated) returned Tau ThT inhib -5.3%[11.5 µM], Tau fluor cs -11.7%[11.6 µM], FBPA coupling cs -14.9, USP1 inh inconclusive and Tau fibril FP -7.3%[11.6 µM].
For CC1(OC(=O)C2CCCC2)C(=O)C=C2C=C(c3ccsc3)N(C3CCCCC3)C=C2C1=O (configuration not stated) the results were Tau ThT inhib 14.1µM*!, Tau fluor cs -8.4%[11.6 µM], FBPA coupling cs -17.8, USP1 inh inconclusive and Tau fibril FP inconclusive.
For O=S(=O)(NCCc1cn2ccsc2n1)c1ccc(Cl)cc1 the results were Tau ThT inhib 5.3%, Tau fluor cs 2.9%, USP1 inh -18.9% and Tau fibril FP -10.0%.
O=C1S/C(=C/c2ccc(N3CCOCC3)o2)C(=O)N1Cc1ccc(F)cc1 was read as Tau ThT inhib inconclusive, Tau fluor cs -9.2%, USP1 inh 14.1µM* and Tau fibril FP 6.5%.
CC(C)[C@@H](OCc1ccccc1)[C@H](C)/C=N\OC[C@@H](O)COCc1ccco1 was read as Tau ThT inhib -3.4%[11.5 µM], Tau fluor cs -3.8%[11.6 µM], FBPA coupling cs 0.7 and Tau fibril FP -3.3%[11.6 µM].
For CC(C)c1ccc(S(=O)(=O)/N=C2/C=CC(=O)c3ccccc32)cc1 the results were Tau ThT inhib 28.2µM*, Tau fluor cs inconclusive, FBPA coupling cs -53.4* and Tau fibril FP inconclusive.
`CCn1c([N+](=O)[O-])nc2c1c(=O)[nH]c(=O)n2C` gave Tau ThT inhib -14.7%, Tau fluor cs 4.8%, FBPA coupling cs -38.1*, USP1 inh -18.4% and Tau fibril FP -10.0%.
Screening CC1CCC2=C1C[C@H](C(C)(C)O)CC[C@@H]2C (some centres not stated) returned Tau ThT inhib -0.7%, Tau fluor cs -7.9%, FBPA coupling cs -6.0 and Tau fibril FP 4.6%.
`On1onc2c3cc(-c4ccccc4)nc3ccc21` gave Tau ThT inhib 3.98µM*, Tau fluor cs 12.6µM*[quencher], FBPA coupling cs -11.9, USP1 inh -20.7% and Tau fibril FP inconclusive.
O=C1CCCC2=C1C(c1ccc(O)c(O)c1)c1c(ccc3ncccc13)N2 (configuration not stated) was read as Tau ThT inhib inconclusive, Tau fluor cs inconclusive, FBPA coupling cs -72.3*, USP1 inh -11.5% and Tau fibril FP -16.7%.
For O=C(Nc1ccc(N2CCOCC2)cc1)c1ccc([N+](=O)[O-])cc1 the results were Tau ThT inhib 2.82µM*, Tau fluor cs -19.2%, FBPA coupling cs -4.8, USP1 inh -8.5% and Tau fibril FP 1.3%.
For Cc1cccc(CN2C(=O)c3ccccc3S(=O)(=O)c3ccc(C(=O)N4CCN(c5cc(C)ccc5C)CC4)cc32)c1 the results were Tau ThT inhib 0.8%, Tau fluor cs -5.6%, USP1 inh -24.1% and Tau fibril FP -4.3%.
Screening Cc1ccc2cc3c(N)c(C(=O)N4CCOCC4)sc3nc2c1 returned Tau ThT inhib inconclusive, Tau fluor cs -14.0%, FBPA coupling cs -3.2, USP1 inh -14.2% and Tau fibril FP 3.9%.
Oc1ccccc1/C=N/N1CCN(c2ccccn2)CC1 was read as Tau ThT inhib inconclusive, Tau fluor cs -24.9%, FBPA coupling cs -1.2, USP1 inh -27.0% and Tau fibril FP -2.9%.
CC[C@H](C)[C@H](NC(=O)[C@H](Cc1ccc(O)cc1)NC(=O)[C@@H](NC(=O)[C@H](CCCN=C(N)N)NC(=O)[C@@H](N)CC(=O)O)C(C)C)C(=O)N[C@@H](Cc1cnc[nH]1)C(=O)N1CCC[C@H]1C(=O)N[C@@H](Cc1ccccc1)C(=O)N[C@@H](Cc1cnc[nH]1)C(=O)N[C@@H](CC(C)C)C(=O)O was read as FBPA coupling cs 1.5.
